Bioassay records: PubChem BioAssay, several laboratories
MIN6 prolif: inducers of beta-cell replication in MIN6 cells; proliferation, % at 10 µM; MIN6 cells proliferation, ATPlite luminescence, 48 h; cells starved in 0.2% serum; 100% = growth in 10% serum; 330,000 compounds, 0.29% hits;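 active means compounds whose signal lies at least 3.5 SD above the mean of all wells on their plate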;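 further: 0% = DMSO-treated cells in low-serum medium and 100% = 10% serum control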
FAS-TE inh: inhibitors of human fatty acid synthase thioesterase domain; P49327; recombinant FAS-TE, OMFH fluorogenic substrate, fluorescence endpoint; inhibition, % at 15 µM; 360,000 compounds, 0.67% hits; AID 602261;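 active means compounds whose normalised, plate-corrected inhibition of enzyme fluorescence in the single-dose primary screen is 50% or more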;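 further: 0% = DMSO with enzyme and 100% = substrate without enzyme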
Target sequence (P49327 whole entry, looked up, the tested form may be a part): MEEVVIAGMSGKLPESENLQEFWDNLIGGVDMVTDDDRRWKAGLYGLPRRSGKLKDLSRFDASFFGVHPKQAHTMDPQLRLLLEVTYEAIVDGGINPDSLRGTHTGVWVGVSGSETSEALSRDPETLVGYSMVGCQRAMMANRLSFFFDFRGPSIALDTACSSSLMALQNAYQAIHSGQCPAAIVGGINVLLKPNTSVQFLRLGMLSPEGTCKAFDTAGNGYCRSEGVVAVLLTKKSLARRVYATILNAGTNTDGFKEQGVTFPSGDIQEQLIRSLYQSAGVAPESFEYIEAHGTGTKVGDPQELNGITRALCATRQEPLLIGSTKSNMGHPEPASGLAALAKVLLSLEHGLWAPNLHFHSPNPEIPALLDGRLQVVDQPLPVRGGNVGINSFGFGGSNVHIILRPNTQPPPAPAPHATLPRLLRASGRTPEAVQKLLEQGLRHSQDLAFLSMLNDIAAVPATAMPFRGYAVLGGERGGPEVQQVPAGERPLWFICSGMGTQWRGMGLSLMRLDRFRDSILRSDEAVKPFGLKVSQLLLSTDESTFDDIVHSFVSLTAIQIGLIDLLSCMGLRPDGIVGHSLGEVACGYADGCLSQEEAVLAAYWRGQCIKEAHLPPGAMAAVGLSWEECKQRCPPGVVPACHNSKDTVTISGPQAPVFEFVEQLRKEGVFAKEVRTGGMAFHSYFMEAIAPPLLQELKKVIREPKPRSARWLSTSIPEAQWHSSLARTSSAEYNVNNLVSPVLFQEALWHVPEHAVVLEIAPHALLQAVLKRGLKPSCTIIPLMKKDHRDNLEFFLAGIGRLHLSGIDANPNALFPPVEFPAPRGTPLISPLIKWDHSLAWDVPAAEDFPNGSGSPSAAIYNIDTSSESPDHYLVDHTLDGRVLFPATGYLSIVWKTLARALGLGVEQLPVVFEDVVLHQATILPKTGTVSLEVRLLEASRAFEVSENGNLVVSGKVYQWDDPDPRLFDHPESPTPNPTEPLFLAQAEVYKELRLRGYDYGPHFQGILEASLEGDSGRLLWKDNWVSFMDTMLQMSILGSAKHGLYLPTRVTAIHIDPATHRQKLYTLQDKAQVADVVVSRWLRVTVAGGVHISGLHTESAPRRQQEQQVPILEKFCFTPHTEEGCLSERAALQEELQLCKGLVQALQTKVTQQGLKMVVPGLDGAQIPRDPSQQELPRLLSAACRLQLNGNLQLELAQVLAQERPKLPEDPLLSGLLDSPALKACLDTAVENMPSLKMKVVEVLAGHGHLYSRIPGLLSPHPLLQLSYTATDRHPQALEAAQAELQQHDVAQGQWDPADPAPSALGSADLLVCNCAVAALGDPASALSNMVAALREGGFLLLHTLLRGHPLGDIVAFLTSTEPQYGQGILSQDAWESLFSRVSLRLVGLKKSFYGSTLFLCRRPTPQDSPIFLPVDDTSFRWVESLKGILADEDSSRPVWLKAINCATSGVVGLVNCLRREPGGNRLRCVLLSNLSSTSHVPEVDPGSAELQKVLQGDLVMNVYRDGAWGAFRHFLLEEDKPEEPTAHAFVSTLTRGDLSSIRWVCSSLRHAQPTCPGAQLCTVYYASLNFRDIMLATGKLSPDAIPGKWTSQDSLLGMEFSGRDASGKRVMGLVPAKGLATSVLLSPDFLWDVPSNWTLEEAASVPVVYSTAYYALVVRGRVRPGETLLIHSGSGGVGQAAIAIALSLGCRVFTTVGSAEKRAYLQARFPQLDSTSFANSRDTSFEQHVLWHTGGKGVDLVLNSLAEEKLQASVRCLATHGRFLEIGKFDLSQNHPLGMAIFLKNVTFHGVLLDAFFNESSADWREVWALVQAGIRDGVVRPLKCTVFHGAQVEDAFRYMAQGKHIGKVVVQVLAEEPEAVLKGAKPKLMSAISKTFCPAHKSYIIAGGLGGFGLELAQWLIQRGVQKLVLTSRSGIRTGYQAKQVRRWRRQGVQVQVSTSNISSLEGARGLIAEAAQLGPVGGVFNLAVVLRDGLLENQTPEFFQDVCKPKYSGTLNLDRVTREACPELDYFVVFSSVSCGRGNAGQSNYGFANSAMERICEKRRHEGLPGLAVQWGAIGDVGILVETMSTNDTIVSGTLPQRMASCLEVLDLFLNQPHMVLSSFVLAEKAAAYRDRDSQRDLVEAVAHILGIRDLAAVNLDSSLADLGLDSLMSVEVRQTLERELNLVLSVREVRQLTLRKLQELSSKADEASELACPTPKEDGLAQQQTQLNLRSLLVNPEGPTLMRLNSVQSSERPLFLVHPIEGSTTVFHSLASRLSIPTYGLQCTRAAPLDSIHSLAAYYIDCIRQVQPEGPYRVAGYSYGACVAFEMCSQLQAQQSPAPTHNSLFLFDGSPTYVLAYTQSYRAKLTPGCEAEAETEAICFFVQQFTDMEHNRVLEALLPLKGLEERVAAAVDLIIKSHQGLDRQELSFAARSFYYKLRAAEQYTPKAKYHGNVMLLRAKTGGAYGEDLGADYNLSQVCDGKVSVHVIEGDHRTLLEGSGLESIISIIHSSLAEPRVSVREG
Cardio protect: modulators protecting cardiomyocytes from myocardial damage; protection from H2O2 cell death, % at 20 µM; H9c2 cardiomyocytes, H2O2 injury protection, ATPLite, 2 h; 360,000 compounds, 0.63% hits;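 active means compounds giving at least 50% protection of heart cells from peroxide-induced death in the single-dose screen, raw or plate-pattern-corrected value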;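 further: 0% = DMSO wells with peroxide and 100% = DMSO wells without peroxide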
aDG glyco act: alpha-DG glycosylation activation; Pro5-aDG cells, alpha-DG glycosylation AlphaScreen (IIH6); 0% Pro5, 100% B10-LARGE cell signal; activation, % at 10 µM; 360,000 compounds, 0.22% hits; AID 624168;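 active means activation of at least 8% versus controls, or a plate z-score of at least 8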;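 further: Pro5 are CHO cells carrying HIG-tagged alpha-DG that lacks glycosylation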
Calpain2 inh: calpain II (pig) inhibition; purified calpain II, fluorogenic peptide substrate, 30 min; 220,000 compounds, 0.37% hits; inhibition, % at 16 µM; AID 1236;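 active means inhibition above about 50%, limit read from the data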
H9c2 TAG inh: triacylglycerol accumulation inhibition. 230,000 compounds, 0.66% hits. inhibition, % at 12.5 µM. H9c2 cells, Nile Red lipid (TAG) fluorescence; cells loaded with 200 µM oleic acid. AID 651582;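 active means pattern-corrected inhibition of lipid staining of at least 50% with the nuclear-stain viability signal not falling by more than 50%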;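 further: 0% = DMSO wells and 100% = triacsin C control wells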
FAS-TE conf: FAS thioesterase (human) inhibition, confirmation; 2,300 compounds, 45% hits; recombinant FAS-TE, OMFH fluorogenic substrate, fluorescence; shares compounds with FAS-TE inh; inhibition, % at 15 µM;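 active means compounds inhibiting the enzyme by at least 50% at 15 µM in any one of the replicates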;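 further: 0% = enzyme with DMSO only and 100% = wells lacking enzyme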
* hit, by the source's call; nt = no result given. The list is not random: actives were taken first. Their share in the collection is about 2.3%.

SMILES | MIN6 prolif | FAS-TE inh | Cardio protect | aDG glyco act | Calpain2 inh | H9c2 TAG inh | FAS-TE conf
CCN1C(=O)[C@H]2[C@@H](c3ccc(-c4ccc(OC)cc4)c(OC)c3)N3CCCC[C@@]3(C(=O)OC)[C@H]2C1=O | -8 | 70* | 0 | 0 | nt | -8 | 22
CCOC1=C2[C@H](c3ccc(Cl)cc3)N(S(=O)(=O)c3ccc(C)cc3)C[C@H]2n2c(=O)n(-c3ccccc3)c(=O)n2C1 | nt | 56* | 7 | 0 | nt | nt | 13
CCOC(=O)c1ccc(Nc2nc(N3CCOCC3)nc(N3CCOCC3)n2)cc1 | 4 | 51* | 10 | 0 | nt | nt | 14
CC(=O)c1ccc(Nc2nc(N3CCOCC3)nc(N3CCOCC3)n2)cc1 | 3 | -1 | 6 | 0 | nt | 14 | nt
COc1cccc(NC(=O)C2(C)CCN2CC2CCCCC2)c1 (centres undefined) | nt | 3 | -1 | 0 | nt | 3 | nt
COc1cc2c(cc1OC)CN(C(=S)Nc1ccccc1)CC2 | -1 | -3 | 7 | 0 | -15 | nt | nt
O=C(COc1ccccc1)N/N=C/c1ccc([N+](=O)[O-])o1 | -6 | 1 | 14 | 5 | 17 | nt | nt
Cc1ccc(S(=O)(=O)CC(=O)Nc2ccc3nc(C)sc3c2)cc1 | -1 | -3 | 10 | 0 | nt | nt | nt
CC1(c2nnnn2-c2ccc3c(c2)OCCO3)CCC(=O)N1CC(F)(F)F (centres undefined) | nt | -13 | nt | 0 | nt | nt | nt
O=C(Nc1nccs1)c1cc2cc(Cl)ccc2oc1=O | 1 | -4 | -5 | 0 | -5 | 0 | nt
CCOC1=C2[C@H](c3ccccc3)N(S(=O)(=O)c3ccc(C)cc3)C[C@H]2n2c(=O)n(-c3ccccc3)c(=O)n2C1 | nt | 41 | 0 | 0 | nt | nt | nt
Cc1ccc(S(=O)(=O)N2C[C@H]3C(=O)C[C@@H](c4ccccc4)N(S(=O)(=O)c4ccccc4C)[C@H]3C[C@H]2c2ccccc2)cc1 | nt | 14 | 6 | 0 | nt | nt | nt
N#Cc1cc(NC2CCCC2)c([N+](=O)[O-])cc1C#N | 3 | 54* | 2 | 0 | 0 | nt | 22
O=S(=O)(c1ccccc1)c1nnn2c1nc(NC1CCN(Cc3ccccc3)CC1)c1cc(Cl)ccc12 | -7 | 80* | -5 | 0 | nt | nt | 6
COc1ccc(/C=N\NC(=O)CNC(=O)C(c2ccccc2)c2ccccc2)cc1[N+](=O)[O-] | -1 | 54* | 10 | 0 | -88 | -3 | 42*
O=C(c1cc2cc3ccc(Cl)cc3nc2o1)N1CCCCCC1 | -3 | 62* | -3 | 0 | nt | nt | 41*
COc1ccc(-c2csc3nc(-c4ccccc4OC)oc(=O)c23)cc1 | -6 | 63* | 6 | 0 | -10 | nt | 42
CC1C(=O)CC(c2ccc([N+](=O)[O-])cc2)NC1c1ccc([N+](=O)[O-])cc1 (centres undefined) | -2 | 52* | -2 | 0 | -5 | -17 | -1
CCOc1ccc(Br)cc1/C=N/O | -3 | -4 | 2 | 0 | 5 | nt | nt
COc1ccc(CN2CCC(=O)N([C@H](CO)CC(C)C)CC2)cc1 | -1 | -15 | -4 | 0 | nt | -6 | nt
O=C1Nc2cc(Cl)c(Cl)cc2N(O)N1c1ccc(Cl)c(Cl)c1 | 0 | 62* | -5 | 0 | 23 | nt | 67*
O=C(COc1ncnc2ccccc12)Nc1cccc([N+](=O)[O-])c1 | -3 | 20 | 10 | 0 | 28 | 3 | nt
CC(OC(=O)C1=COCCO1)C(=O)NC1CCCC(C)C1C (centres undefined) | nt | -3 | 2 | 0 | nt | -12 | nt
CCc1ccc(NC(=O)COc2ccc(F)cc2C(=O)c2cnn(-c3ccccc3)c2)cc1 | -1 | 53* | -6 | 0 | 12 | nt | 0
Cc1nn(-c2ccccc2)c(N2CCCC2)c1/C=N/Nc1ccc(S(=O)(=O)Nc2ccccc2)cc1[N+](=O)[O-] | -2 | 53* | -7 | 0 | 11 | nt | 5
SMILES | MIN6 prolif | FAS-TE inh | Cardio protect | aDG glyco act | Calpain2 inh | H9c2 TAG inh | FAS-TE conf
COc1ccc2c(c1)OC[C@H]1[C@H]2N2C(=O)c3ccc(F)cc3NC(=O)[C@@]2(C)[C@H]1c1ccccc1 | nt | 84* | -8 | 0 | nt | -3 | 42
COc1ccc(C2NC(c3ccc(OC)cc3)C(c3ccccc3)C(=O)C2c2ccccc2)cc1 (centres undefined) | 1 | 62* | -5 | 0 | -38 | nt | 32
CCOC(=O)c1cc(CC)sc1NC(=O)c1ccc(N2C(=O)CCC2=O)cc1 | 0 | 15 | 1 | 0 | -100 | nt | nt
CC(C)(C)c1ccc(/C=N/Nc2ccc(C(=O)O)cc2)cc1 | -1 | 64* | 4 | 0 | 14 | 4 | 77*
CCOc1ccc(S(=O)(=O)N(CC)CC(=O)NCc2cccnc2)cc1 | 0 | -3 | 0 | 0 | nt | nt | nt
O=C1CCC[C@@H]2C[C@@]3(C[C@@H]4CCN1[C@H]24)Nc1cc(Cl)c(Cl)cc1NC3=NCc1ccccc1 | nt | 52* | 5 | 0 | nt | 48 | 36
O=C(c1ccc(NS(=O)(=O)c2ccc(Cl)c(Cl)c2)cc1)N1CCOCC1 | 0 | -4 | -2 | 0 | nt | 4 | nt
CC1(C(=O)NS(=O)(=O)C2CC2)CCN(C(=O)c2cc3ccccc3s2)C1 (centres undefined) | nt | -3 | 9 | 0 | nt | 4 | nt
Cc1ccc(CSCC(=O)N(CCC(C)C)c2c(N)n(Cc3ccccc3)c(=O)[nH]c2=O)cc1 | -1 | -16 | 1 | 0 | nt | 1 | nt
O=C1NC(Cc2ccccc2)c2nc3ccc(F)cc3c(=O)n2-c2cc3ccccc3cc21 (centres undefined) | nt | 80* | 26 | 0 | nt | 41 | 29
CC1(C(=O)NS(=O)(=O)c2cccc(F)c2)CCN1C(=O)C1CCCCC1 (centres undefined) | nt | -10 | 3 | 0 | nt | 6 | nt
O=C1C(c2cc(=O)c3ccccc3[nH]2)=C(O)c2ccccc21 | -5 | -4 | -9 | 0 | -3 | nt | nt
Cc1c(C(=O)N2CCC2(C)C(=O)O)oc2ccccc12 (centres undefined) | nt | -4 | 1 | 0 | nt | 5 | nt
CCOC1=C2[C@@H](CN(S(=O)(=O)c3ccc(C)cc3)[C@H]2c2ccccc2)[C@H]2C(=O)N(Cc3ccccc3)C(=O)[C@H]2C1 | nt | 76* | -3 | 0 | nt | nt | 19
CCOc1ccc(C(=O)COC(=O)Cc2n[nH]c(=O)c3ccccc23)cc1 | -6 | 0 | 44 | 0 | nt | 42 | nt
CS(=O)(=O)Oc1ccc2c(c1)O/C(=C\c1cccc([N+](=O)[O-])c1)C2=O | -4 | 0 | 8 | 0 | nt | nt | nt
O=C(CCNc1ccc(Br)cc1)c1cccc([N+](=O)[O-])c1 | -6 | 64* | -23 | 0 | -2 | 6 | 53*
